Screening data: PubChem, National Center for Advancing Translational Sciences (NCATS)
KCNH2 WT inh: inhibitors of human wildtype KCNH2 potassium channel; U2OS, BacMam KCNH2, thallium flux FluxOr; active compounds read low; 340,000 compounds, 0.37% hits; Q12809; activity change, % at 1.84 µM; AID 720551;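 active = maximum activity change below -70%; inconclusive = maximum activity change between -70% and -50%; inactive = maximum activity change above -50%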
Target sequence (Q12809 whole entry, looked up): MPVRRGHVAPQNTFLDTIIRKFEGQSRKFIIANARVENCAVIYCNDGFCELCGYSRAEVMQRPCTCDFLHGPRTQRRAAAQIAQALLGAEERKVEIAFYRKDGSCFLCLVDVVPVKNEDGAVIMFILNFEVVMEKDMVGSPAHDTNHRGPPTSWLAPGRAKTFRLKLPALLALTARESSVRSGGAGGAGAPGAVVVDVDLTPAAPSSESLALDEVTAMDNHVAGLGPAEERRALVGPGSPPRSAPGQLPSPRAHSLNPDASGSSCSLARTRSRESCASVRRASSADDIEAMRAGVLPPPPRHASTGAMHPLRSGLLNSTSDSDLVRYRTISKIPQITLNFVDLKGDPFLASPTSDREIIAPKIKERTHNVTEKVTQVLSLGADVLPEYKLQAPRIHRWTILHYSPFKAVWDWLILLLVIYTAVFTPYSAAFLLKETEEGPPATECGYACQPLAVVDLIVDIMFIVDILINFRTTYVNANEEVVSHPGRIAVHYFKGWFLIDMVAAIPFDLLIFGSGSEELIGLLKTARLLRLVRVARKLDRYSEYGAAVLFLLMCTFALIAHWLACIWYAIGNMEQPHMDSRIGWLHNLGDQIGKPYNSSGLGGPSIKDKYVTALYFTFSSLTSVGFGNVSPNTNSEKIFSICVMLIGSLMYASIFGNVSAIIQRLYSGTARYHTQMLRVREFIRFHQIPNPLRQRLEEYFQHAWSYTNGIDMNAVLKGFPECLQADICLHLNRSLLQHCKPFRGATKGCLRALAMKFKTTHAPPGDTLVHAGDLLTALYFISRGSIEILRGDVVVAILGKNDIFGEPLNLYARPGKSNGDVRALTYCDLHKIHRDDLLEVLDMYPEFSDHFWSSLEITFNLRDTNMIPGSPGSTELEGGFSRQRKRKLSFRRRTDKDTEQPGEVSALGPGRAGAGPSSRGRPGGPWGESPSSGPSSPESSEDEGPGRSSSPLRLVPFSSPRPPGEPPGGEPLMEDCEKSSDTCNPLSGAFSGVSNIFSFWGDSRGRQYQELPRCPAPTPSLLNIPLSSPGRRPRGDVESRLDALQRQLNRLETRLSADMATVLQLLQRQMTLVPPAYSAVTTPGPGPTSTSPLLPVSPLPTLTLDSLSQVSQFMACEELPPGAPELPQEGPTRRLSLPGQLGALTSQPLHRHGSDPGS
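U2OS cells transduced with wild-type KCNH2 virus are loaded with FluxOr dye for 45 min, and thallium flux is measured in kinetic reads before and after stimulation buffer. Rate constants are normalized to DMSO controls.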
pAkt inh: blocks phosphorylation of Akt | 360,000 compounds, 0.32% hits | Neuro2A IGF-stimulated pAkt S473 HTRF, 20 min; active compounds read low | activity change, % for hits at 50 µM; in the data active = activity change below about -80%; inconclusive = mostly about -51% to -80%
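Neuro2A cells in DMEM with 0.5% FBS, overnight at 37 deg C, given compound at single 50 µM final, then IGF (6 nM final) for 20 min at 37 deg C. Lysed; phospho-Akt Ser473 by HTRF after 24 h, 665/615 ratio.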
KCNH2 3.1 inh: KCNH2 3.1 (human) potassium channel inhibition | U2OS KCNH2 3.1, thallium flux FluxOr; active compounds read low | activity change, % (tested at about 1.8 µM) | 340,000 compounds, 0.95% hits | AID 720553;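 active = maximum activity change below -70%; inconclusive = maximum activity change from -70% to -50%; inactive = maximum activity change above -50%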;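 note: thallium influx rate constant from kinetic fluorescence after stimulation buffer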
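Thallium flux read-out: FluxOr dye with Red40 quencher in HBSS/HEPES, 45 min at RT. Rate constants from kinetic reads were normalized to positive and negative DMSO controls. Cells: U2OS virally expressing the 3.1 isoform.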
RXFP1 antag: blocks the human relaxin receptor RXFP1; 350,000 compounds, 0.59% hits; HEK293-RXFP1, relaxin-stimulated cAMP HTRF, 30 min; active compounds read low; AID 1259400; activity change, negative = inhibition, % at 57.5 µM;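 active = activity change of -60% or lower, but not beyond a set lower limit; inconclusive = change between -60% and -40%, or beyond the set limit; inactive = change above -40%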
RXFP1 ag: agonists of human relaxin receptor RXFP1; Q9HBX9; HEK293T-RXFP1 cAMP TR-FRET, 30 min; response scale: percent of porcine relaxin response, buffer zero; Potency, µM (series often up to 57.5 µM), actives largely listed as activators; 370,000 compounds, 0.3% hits; AID 2676; active = well fitted activation curve with a large enough effect; inconclusive = small, poorly fitted or top-dose-only effect; note: nearly all actives have a fitted effect of over 60% in size
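Agonist response is measured as cAMP accumulation in an RXFP1-transfected HEK293T line under PDE4 inhibition. Values are scaled between buffer-only and 29 nM porcine relaxin, and EC50s come from standard Hill equation fits.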
Numbers stand for hits; i = inactive; ? = inconclusive; nt = no result shown; ! = a repeat was not active. Shown are actives, neighbours in structure and some others; about 1.7% of the full set was active somewhere.

SMILES	KCNH2 WT inh	pAkt inh	KCNH2 3.1 inh	RXFP1 antag	RXFP1 ag
CC1CC2(O)c3nonc3CCC2N1O (stereo not given)	i	i	i	i	i
O=C1NC(=O)N(Cc2ccco2)C(=O)/C1=C/c1ccc(-c2cccc([N+](=O)[O-])c2)o1	i	i	i	-67	i
CCN(CC)CC(=O)Nc1ccc(Cl)cc1C(=O)c1ccccc1	i	i	i	i	nt
CC(C)n1c(O)c(C2c3cc(Cl)ccc3Oc3[nH]c(=O)n(C(C)C)c(=O)c32)c(=O)[nH]c1=O (stereo not given)	i	i	i	-84	i
Cc1cc(OCC(=O)NC2CCS(=O)(=O)C2)c2c3c(c(=O)oc2c1)CCC3 (stereo not given)	-250	i	i	i	i
Cc1cccc(N2CCN(CCc3ccccc3)CC2)c1C	i	i	-82	i	i
COc1ccc2c(c1)CC1(CN2C)C(=O)NC(=O)N(CCc2ccccc2)C1=O (stereo not given)	i	i	-95	i	i
CN1C(=O)/C(=C/c2cccn2-c2ccc3ccccc3c2)C(=O)NC1=S	i	i	i	-97	i
CCOC(=O)C1C(OC(=O)c2ccccc2)CC2CCC1N2C (stereo not given)	i	i	i	nt	nt
COc1ccc(N=C2SCCCN2C)cc1	i	i	i	i	i
O=[N+]([O-])/C=C/c1c(Cl)cccc1Cl	i	i	nt	-67	nt
CCC1(OC(=O)CN)C(=O)OCc2c1cc1n(c2=O)Cc2cc3ccccc3nc2-1 (stereo not given)	i	i	i	i	?
CS(=O)(=O)c1ccc(C2=C(CNC(=O)c3ccncc3)[C@H]3CC[C@@H](C2)N3Cc2ccccc2)cc1	?	i	-91	i	nt
CC(C)c1ccc(N=Nc2c(O)[nH]c(=O)[nH]c2=O)cc1	i	i	i	i	i
Cc1cccc(OCCn2cccc2/C=C2/C(=O)NC(=O)N(Cc3ccco3)C2=O)c1	i	i	i	-68	i
O=c1[nH]c(=S)[nH]c(O)c1N=Nc1ccc(SC(F)F)cc1	i	i	i	-71	i
Cc1nc2cc(C(F)(F)F)ccc2n1C1CCN(Cc2nnnn2CCc2ccccc2)CC1	i	i	-81	i	i
CS(=O)(=O)c1ccc(C2=C(CNC(=O)c3nccs3)[C@H]3CC[C@@H](C2)N3CCOc2ccccc2)cc1	?	i	-78	i	nt
COC(=O)CN1C(=O)CN=C(c2ccccc2Cl)c2cc(Br)ccc21	i	i	i	i	i
CN1CCN(CC(=O)Nc2ccc(Cl)cc2C(=O)c2ccccc2)CC1	?	i	-78	i	i
Cn1cc(C=C(C#N)C#N)c2ccccc21	i	i	i	i	i
O=C(c1ccc(Cl)cc1)C1CCCN(Cc2cccc3cccnc23)C1 (stereo not given)	-71	i	-99	i	i
Cc1c(N=Nc2c(O)[nH]c(=S)[nH]c2=O)c(=O)n(-c2ccccc2)n1C	i	i	i	i	i
CN(C)c1ccc(/C=C2/C(=O)NC(=O)N(Cc3ccco3)C2=O)cc1	i	i	i	i	i
CCN1/C(=C\C=C\C2=[N+](CC)c3ccccc3C2(C)C)C(C)(C)c2ccccc21	-208	i	?	-73	i
SMILES	KCNH2 WT inh	pAkt inh	KCNH2 3.1 inh	RXFP1 antag	RXFP1 ag
FC(F)=C(F)CCSc1ncn[nH]1	i	i	i	i	i
O=C(c1ccc(Cl)cc1)C1CCCN(Cc2cccc3ncccc23)C1 (stereo not given)	i	i	i	i	i
COc1cc(C2SCC(=O)Nc3c2c(=O)[nH]n3C2CCCCCC2)cc(OC)c1OC (stereo not given)	i	i	i	i	i
Cc1ccc(/C=C2/C(=O)NC(=O)N(CCc3ccc(F)cc3)C2=O)o1	i	i	i	-73	i
Cc1cc(C)cc(N2C(=O)NC(=O)/C(=C\c3cccn3-c3ccccc3)C2=O)c1	i	i	i	i	i
O=C(C1CC(=O)N(C2CCCCC2)C1)N1CCC2(CC1)OCCO2 (stereo not given)	i	-110%	i	i	i
O=c1[nH]c(=S)[nH]c(O)c1N=Nc1ccc(S(=O)(=O)N2CCc3ccccc32)cc1	i	i	i	-100	i
CCOC(=O)C(O)(c1ccc(N(CC)S(=O)(=O)c2ccccc2)cc1)C(F)(F)F (stereo not given)	i	i	i	i	i
FC(F)(F)c1ccc2c(c1)nnn2C1CCN(Cc2nnnn2Cc2ccccc2)CC1	i	i	-76	i	i
CN(C)c1ccc(/C=C/c2cc[n+](C)c3ccccc23)cc1	i	i	i	-95!	i
O=C1NC(=O)N(CCc2ccc(F)cc2)C(=O)/C1=C/c1ccco1	i	i	i	?	i
COc1cc2c(cc1OC)-c1c3c(cc4c1[C@@H](C2)N(C)CC4)OCO3	i	i	i	nt	i
O=c1[nH]c(O)c(N=Nc2ccc([N+](=O)[O-])cc2)c(=O)[nH]1	nt	i	i	i	14µM
O=C1NCN(c2ccccc2)C12CCN(CCCOc1ccc(F)cc1)CC2	nt	nt	nt	i	nt
Cc1ccc(-c2cc(C(F)F)n3ncc(C(=O)N4CCC5(CC4)OCCO5)c3n2)cc1	i	i	i	i	i
O=C(O)c1cccc(N=Nc2c(O)[nH]c(=O)[nH]c2=O)c1	i	i	i	i	i
O=C(c1cc(F)ccc1F)C1CCCN(CCCc2ccccc2)C1 (stereo not given)	i	i	-101	i	i
COc1ccc(N2C(=O)/C(=C/c3cccs3)C(=O)NC2=S)cc1	i	i	i	i	i
CCN(CC)C(=O)c1ccc(NC(=O)CCn2nc(-c3ccc(C)cc3)c3ccccc3c2=O)cc1	nt	nt	nt	-79	i
Cc1ccc(C)c(NC(=O)CCNC(=O)N2C[C@H]3C[C@@H](C2)c2cccc(=O)n2C3)c1	i	i	i	nt	i
CC(=O)N1CC(=O)Nc2ccc(C)cc2C1c1ccccc1 (stereo not given)	i	i	i	i	i
CC[C@@]1(O)C(=O)OCc2c1cc1n(c2=O)Cc2cc3c(NC(=O)CN)cccc3nc2-1	i	i	i	i	14µM
Cc1c(C(=O)N2CCC3(CC2)OCCO3)oc2ccccc12	i	i	i	i	i
Cc1ccc(Cn2nnnc2CN2CCC(n3nnc4cc(C)ccc43)CC2)cc1	i	i	i	i	i
Cc1ccc(NC(=O)c2cccn(Cc3ccccc3C)c2=O)c(C)c1	nt	nt	nt	nt	i
SMILES	KCNH2 WT inh	pAkt inh	KCNH2 3.1 inh	RXFP1 antag	RXFP1 ag
O=C(CCCN1CCC2(CC1)C(=O)NCN2c1ccccc1)c1ccc(F)cc1	i	i	-81	i	i
C=CCn1c(O)c(C(C)=NCCN2CCN(C(=S)NC)CC2)c(=O)[nH]c1=O	-99	i	i	i	i
Cc1ccc(S(=O)(=O)N[C@@H](CCCCN)C(=O)CCl)cc1	i	i	i	i	nt
CN(C)C(=O)OCc1n(C)cc[n+]1C	i	i	i	i	i
CCOC(=O)c1cccc(C2=C(CNC(=O)c3ccc([N+](=O)[O-])cc3)[C@H]3CC[C@@H](C2)N3Cc2ccccc2)c1	-76	i	-113	i	nt
O=C(NC1CCCCC1)N1Cc2cc(-c3ccccc3)ccc2-n2nncc2C1	nt	i	nt	nt	nt
